This is one part of the list. The true hit rate is not given.

This assay has as its target furin, P09958. The assay is described as follows: furin cleavage Z-score vs untreated control; higher = more cleavage, active = 3.5 or more, inactive = 1 or less, 8 variable residues between constant flanks. A digest of the protocol:
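Purified furin cleaved 8-mer peptides that were fused to a cDNA oligonucleotide and held on magnetic beads by their N-terminus. Each 0.01 ml reaction used a 1:10 enzyme:substrate ratio in 50 mM HEPES pH 7.5 with CaCl2 and NaCl and ran 7.5, 15 or 30 min. Released DNA was adapter-tagged by PCR and sequenced, and read counts gave abundance. The cleavage Z-score came from log counts against furin-free reactions, lowess-adjusted and scaled by median absolute deviation.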

Sequence of furin, P09958 (P09958 whole entry, the tested form may be a part): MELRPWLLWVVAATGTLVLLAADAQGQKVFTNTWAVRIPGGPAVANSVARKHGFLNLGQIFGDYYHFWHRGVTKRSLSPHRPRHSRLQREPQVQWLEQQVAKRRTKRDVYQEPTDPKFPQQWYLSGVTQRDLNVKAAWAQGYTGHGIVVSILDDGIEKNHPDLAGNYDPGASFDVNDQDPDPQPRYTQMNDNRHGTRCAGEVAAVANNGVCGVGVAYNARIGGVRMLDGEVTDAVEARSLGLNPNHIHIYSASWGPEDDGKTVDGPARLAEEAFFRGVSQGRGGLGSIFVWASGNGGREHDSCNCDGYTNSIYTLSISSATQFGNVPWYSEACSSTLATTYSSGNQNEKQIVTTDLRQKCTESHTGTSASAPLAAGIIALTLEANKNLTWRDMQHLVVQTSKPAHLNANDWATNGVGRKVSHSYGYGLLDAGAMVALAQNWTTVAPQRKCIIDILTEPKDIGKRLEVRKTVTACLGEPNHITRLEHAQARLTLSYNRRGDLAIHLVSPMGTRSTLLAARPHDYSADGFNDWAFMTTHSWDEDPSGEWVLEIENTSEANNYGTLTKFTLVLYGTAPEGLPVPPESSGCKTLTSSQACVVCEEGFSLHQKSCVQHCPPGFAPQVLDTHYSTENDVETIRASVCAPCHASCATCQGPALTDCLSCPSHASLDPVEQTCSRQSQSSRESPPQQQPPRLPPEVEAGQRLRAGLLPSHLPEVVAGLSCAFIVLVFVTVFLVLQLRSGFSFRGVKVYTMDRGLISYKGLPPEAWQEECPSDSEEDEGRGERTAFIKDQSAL

CAKAVDFIPVAGNASASA [HC756]: the “furin cleavage Z-score” value was -0.823 (inactive) (7.5 min), -0.464 (inactive) (15 min) and -0.656 (inactive) (30 min).
On to CATPGLPVCQAGNASASA [HC933], for which the “furin cleavage Z-score” value by setting is: (7.5 min) 0.0348 (inactive); (15 min) -0.269 (inactive); (30 min) 0.151 (inactive).
With CATPQRLRRQAGNASASA [FS-570], the “furin cleavage Z-score” value (7.5 min) was 7.8 (active), the “furin cleavage Z-score” value (15 min) was 8.92 (active) and the “furin cleavage Z-score” value (30 min) was 4.33 (active).
As for CAEVVTSTWFAGNASASA [HC2247], the “furin cleavage Z-score” value runs as follows: (7.5 min) -0.0997 (inactive); (15 min) 1.76; (30 min) 0.942 (inactive).
Taken in the same sequence, the figures for CAAMRRLKRRAGNASASA [FS-1304] were 8.73 (active), 7.83 (active) and 8.17 (active).
Taken in the same sequence, the figures for CAIFLRLKRRAGNASASA [FS-800] were 3.63 (active), 3.18 and 3.43.
Taken in the same sequence, the figures for CARFLRHTGRAGNASASA [FS-1701] were 2.28, 1.08 and 0.702 (inactive).
With CALRRRLKRRAGNASASA [FS-361], the “furin cleavage Z-score” value (7.5 min) is 7.56 (active), the “furin cleavage Z-score” value (15 min) was 7.31 (active) and the “furin cleavage Z-score” value (30 min) was 5.73 (active).
Turning to CAETRRERRRAGNASASA [FS-1121], the “furin cleavage Z-score” value was 3.87 (active) (7.5 min), 4.13 (active) (15 min) and 4.7 (active) (30 min).
CAREQRERRRAGNASASA [FS-1155]: the “furin cleavage Z-score” value reads like this: (7.5 min) 0.997 (inactive); (15 min) 2.01; (30 min) 2.01.
As for CASDVVCCSMAGNASASA [HC2117], the “furin cleavage Z-score” value runs as follows: (7.5 min) 1.61; (15 min) -1.16 (inactive); (30 min) 0.074 (inactive).
CAMEEGSQHLAGNASASA [HC2]: the “furin cleavage Z-score” value reads like this: (7.5 min) -0.0457 (inactive); (15 min) -0.462 (inactive); (30 min) 1.87.
The like results for CAYVTGMTTDAGNASASA [HC1211] were, in that order, -0.923 (inactive), -0.868 (inactive) and -1.18 (inactive).
Taken in the same sequence, the figures for CAQDAVSRTQAGNASASA [HC900] were -0.887 (inactive), -1.13 (inactive) and -1.41 (inactive).
CADLEVVTSTAGNASASA [HC2271]: the “furin cleavage Z-score” value runs as follows: (7.5 min) -1.06 (inactive); (15 min) 0.142 (inactive); (30 min) -0.409 (inactive).
The like results for CAGYIPLVGAAGNASASA [HC228] were, in that order, -0.438 (inactive), -0.464 (inactive) and -0.124 (inactive).
The like results for CALEHRRMRRAGNASASA [FS-349] were, in that order, 11 (active), 10.5 (active) and 9.29 (active).
For CALRRRMRRRAGNASASA [FS-1368], the “furin cleavage Z-score” value runs as follows: (7.5 min) 3.44; (15 min) 4.48 (active); (30 min) 4.37 (active).
Taken in the same sequence, the figures for CASTPCSAGLAGNASASA [HC2556] were -0.924 (inactive), -0.11 (inactive) and -0.471 (inactive).
Take CAWEECSQHLAGNASASA [HC1668]: the “furin cleavage Z-score” value runs as follows: (7.5 min) 2.53; (15 min) 0.743 (inactive); (30 min) 0.0767 (inactive).
Taken in the same sequence, the figures for CAGTPCSAHLAGNASASA [HC2476] were -0.662 (inactive), -0.917 (inactive) and -0.0259 (inactive).
As for CAATPCSGSWAGNASASA [HC1823], the “furin cleavage Z-score” value (7.5 min) was -0.934 (inactive), the “furin cleavage Z-score” value (15 min) was -0.493 (inactive) and the “furin cleavage Z-score” value (30 min) is -0.88 (inactive).
For CAEHVTSTWVAGNASASA [HC2175], the “furin cleavage Z-score” value is, setting by setting: (7.5 min) -1.96 (inactive); (15 min) 1.55; (30 min) 0.829 (inactive).
Taken in the same sequence, the figures for CARDRRMMSQAGNASASA [FS-2653] were 0.37 (inactive), 0.534 (inactive) and 0.367 (inactive).
Take CARLKRIISHAGNASASA [FS-2706]: the “furin cleavage Z-score” value reads like this: (7.5 min) 0.518 (inactive); (15 min) -1.37 (inactive); (30 min) -0.856 (inactive).
The like results for CARLRRVVGQAGNASASA [FS-1747] were, in that order, 0.978 (inactive), -0.277 (inactive) and 1.66.
Regarding CARIRRRASQAGNASASA [FS-2032], the “furin cleavage Z-score” value is 3.16 (7.5 min), 3.54 (active) (15 min) and 4.94 (active) (30 min).
Take CARLRRAADHAGNASASA [FS-2712]: the “furin cleavage Z-score” value by setting is: (7.5 min) 8.97 (active); (15 min) 8.17 (active); (30 min) 7.64 (active).
CARLRRVSHQAGNASASA [FS-1861]: the “furin cleavage Z-score” value (7.5 min) is -2.01 (inactive), the “furin cleavage Z-score” value (15 min) was 0.557 (inactive) and the “furin cleavage Z-score” value (30 min) worked out at 1.98.
On to CARLRRQKLSAGNASASA [FS-2576], for which the “furin cleavage Z-score” value reads like this: (7.5 min) 0.0621 (inactive); (15 min) 0.201 (inactive); (30 min) -0.745 (inactive).
As to CARLRREPGGAGNASASA [FS-2713], the “furin cleavage Z-score” value was -0.934 (inactive) (7.5 min), -0.299 (inactive) (15 min) and -0.815 (inactive) (30 min).
The like results for CARLRRDTQQAGNASASA [FS-2494] were, in that order, 8.34 (active), 9.45 (active) and 7.24 (active).
Taken in the same sequence, the figures for CARLRRRTSHAGNASASA [FS-2716] were 1.21, 1.27 and 4.1 (active).
